Experimental data taken from PubChem BioAssay (NCATS).
Several values for one entry are separate records, joined by “and”; a condition that tells them apart may be missing. Equal entries are not always repeated. Results filed as inconclusive are left out. Activity calls are given as the source filed them. Calls follow the shape of the dose curve; as a rule, active = well fitted inhibition curve with a large enough effect; inconclusive = small, poorly fitted or top-dose-only effect; inactive = flat fitted curve, though single readings scatter.

Experiments:
CRL-7250 = normal cell line; experiment: Cytotoxic Profiling of Annotated Libraries Using Quantitative High-Throughput Screening (AID 1296008); settings: Five cell lines viability, CellTiter-Glo ATP luminescence, 48-72 h; max response: active compounds read low; as to max response: % is scaled to controls: 0 for no effect and ±100 for the full control effect
In short: (§1)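 Cells exposed to compounds for 48 or 72 hr at 37 degrees Celsius. Viability read as ATP-coupled luminescence with CellTiter-Glo after 10 min at room temperature.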

HEK293 = experiment: as above; settings: Five cell lines viability, CellTiter-Glo ATP luminescence, 48-72 h; max response: active compounds read low
In short: as §1

HaCat = experiment: as above; settings: Five cell lines viability, CellTiter-Glo ATP luminescence, 48-72 h; max response: active compounds read low
In short: as §1

KB-3-1 = experiment: as above; settings: Five cell lines viability, CellTiter-Glo ATP luminescence, 48-72 h; max response: active compounds read low
In short: as §1

NIH3T3 = experiment: as above; settings: Five cell lines viability, CellTiter-Glo ATP luminescence, 48-72 h; max response: active compounds read low
In short: as §1

HB3 = experiment: qHTS profiling for inhibitors of Plasmodium falciparum proliferation (AID 504749); settings: P. falciparum in erythrocytes, SYBR Green DNA, 72 h; series mostly up to 28.7 µM
In short: (§2)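 SYBR Green fluorescence (ex 485 nm, em 535 nm) reports parasite DNA after 72 h compound exposure of infected red cells at 0.3% parasitemia, 2.5% hematocrit; signal normalized to 0.29 uM artemisinin and vehicle wells.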

ICS = experiment: as above; settings: P. falciparum in erythrocytes, SYBR Green DNA, 72 h; series mostly up to 28.7 µM
In short: as §2

JCK = experiment: as above; settings: P. falciparum in erythrocytes, SYBR Green DNA, 72 h; series mostly up to 28.7 µM
In short: as §2

N140 = experiment: as above; settings: P. falciparum in erythrocytes, SYBR Green DNA, 72 h; series mostly up to 28.7 µM
In short: as §2

P93_24 = experiment: as above; settings: P. falciparum in erythrocytes, SYBR Green DNA, 72 h; series mostly up to 28.7 µM
In short: as §2

P94_40 = experiment: as above; settings: P. falciparum in erythrocytes, SYBR Green DNA, 72 h; series mostly up to 28.7 µM
In short: as §2

PAD = experiment: as above; settings: P. falciparum in erythrocytes, SYBR Green DNA, 72 h; series mostly up to 28.7 µM
In short: as §2

PC15 = experiment: as above; settings: P. falciparum in erythrocytes, SYBR Green DNA, 72 h; series mostly up to 28.7 µM
In short: as §2

PC26 = experiment: as above; settings: P. falciparum in erythrocytes, SYBR Green DNA, 72 h; series mostly up to 28.7 µM
In short: as §2

PC49 = experiment: as above; settings: P. falciparum in erythrocytes, SYBR Green DNA, 72 h; series mostly up to 28.7 µM
In short: as §2

SC27B = experiment: as above; settings: P. falciparum in erythrocytes, SYBR Green DNA, 72 h; series mostly up to 28.7 µM
In short: as §2

TAB109 = experiment: as above; settings: P. falciparum in erythrocytes, SYBR Green DNA, 72 h; series mostly up to 28.7 µM
In short: as §2

TAB113 = experiment: as above; settings: P. falciparum in erythrocytes, SYBR Green DNA, 72 h; series mostly up to 28.7 µM
In short: as §2

TAB165 = experiment: as above; settings: P. falciparum in erythrocytes, SYBR Green DNA, 72 h; series mostly up to 28.7 µM
In short: as §2

W2 = experiment: as above; settings: P. falciparum in erythrocytes, SYBR Green DNA, 72 h; series mostly up to 28.7 µM
In short: as §2
Also: nearly all actives have a fitted effect of over 60% in size.
Potency is read from the fitted curve at half-maximal effect.

Cc1nc2n(c(=O)c1CCN1CCC(c3noc4cc(F)ccc34)CC1)CCC[C@H]2O
inactive: max response (CRL-7250) -3.73% | outcome (CRL-7250) | max response (HEK293) -1.89% | outcome (HEK293) | outcome (HaCat) | max response (KB-3-1) -12.7% and -2.14% | max response (NIH3T3) 1.23% | outcome (NIH3T3)

CNC(=O)CN(CCN(CCN(CC(=O)[O-])CC(=O)NC)CC(=O)[O-])CC(=O)[O-].O.[Gd+3]
inactive: outcome (CRL-7250) | outcome (HEK293) | max response (HaCat) -1.56% | max response (KB-3-1) -5.37% and -4.64% | max response (NIH3T3) -1.76%

CC1(C)O[C@@H]2[C@@H](CO[C@@]3(COS(N)(=O)=O)OC(C)(C)O[C@@H]23)O1
inactive: max response (CRL-7250) -9.34% | outcome (HEK293) | outcome (HaCat) | max response (KB-3-1) 12.1% | max response (NIH3T3) -0.846%

CC(=O)OCC(=O)[C@@]1(O)[C@H](C)C[C@H]2[C@@H]3CCC4=CC(=O)C=C[C@]4(C)[C@@]3(F)[C@@H](O)C[C@@]21C
inactive: max response (CRL-7250) 0.495% and 1.45% | max response (HEK293) -2.05% | outcome (HEK293) | max response (HaCat) -3.13% and -0.939% | max response (KB-3-1) 31.1% and 2.64% | outcome (KB-3-1) | max response (NIH3T3) 4.69% | outcome (NIH3T3)

OC[C@H]1O[C@H](O[C@]2(CCl)O[C@H](CCl)[C@@H](O)[C@@H]2O)[C@H](O)[C@@H](O)[C@H]1Cl
inactive: outcome (CRL-7250) | max response (HEK293) -9.55% | outcome (HEK293) | max response (HaCat) -7.79% and -6.26% | outcome (KB-3-1) | max response (NIH3T3) -17.4% | outcome (NIH3T3)

NC[C@H]1O[C@H](O[C@H]2[C@H](O)[C@@H](O[C@H]3O[C@H](CO)[C@@H](O)[C@H](N)[C@H]3O)[C@H](N)C[C@@H]2N)[C@H](N)[C@@H](O)[C@@H]1O
inactive: max response (CRL-7250) -9.82% | max response (HEK293) -0.173% | outcome (HaCat) | max response (KB-3-1) -1.35% and -3.36% | max response (NIH3T3) 1.61%

CC1(C)O[C@@H]2C[C@H]3[C@@H]4C[C@H](F)C5=CC(=O)CC[C@]5(C)[C@H]4[C@@H](O)C[C@]3(C)[C@]2(C(=O)CO)O1
inactive: max response (CRL-7250) 2.33% | outcome (HEK293) | max response (HaCat) -7.7% | max response (KB-3-1) 28% | max response (NIH3T3) 0.0351%

CCOC(=O)c1cccc(N)c1
active: Potency (PC26) 16.9 µM
inactive: Potency (HB3) | Potency (ICS) | Potency (JCK) | Potency (N140) | Potency (P93_24) | Potency (P94_40) | Potency (PAD) | Potency (PC15) | Potency (PC49) | Potency (SC27B) | Potency (TAB109) | Potency (TAB113) | Potency (TAB165) | max response (CRL-7250) -5.88% | max response (HEK293) -0.911% | max response (HaCat) -20.5% | max response (KB-3-1) -6.64% | max response (NIH3T3) -6.41%

CCOC(=O)COc1ccc2c(C)c(CCN(CC)CC)c(=O)oc2c1Cl
inactive: Potency (HB3) | Potency (ICS) | Potency (JCK) | Potency (N140) | Potency (P93_24) | Potency (P94_40) | Potency (PAD) | Potency (PC15) | Potency (PC26) | Potency (PC49) | Potency (SC27B) | Potency (TAB109) | Potency (TAB113) | Potency (W2) | outcome (HEK293) | max response (HaCat) -12.1% | max response (KB-3-1) 7.91% | max response (NIH3T3) 1.29%
active: Potency (CRL-7250) 29.9 µM
